Data taken from PubChem BioAssay AID2642 (Johns Hopkins Ion Channel Center, 2010).
Among all 310,000 compounds or so, about 3,900 (1.3%) were called active.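 Rule for the calls: active = compounds whose thallium flux B-score, printed positive for inhibition, exceeds three library SD while starting fluorescence stays within three; inactive = the rest.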 The sample as a whole holds a higher share of actives than the screen did.

Target: Potassium voltage-gated channel subfamily KQT member 1 (Homo sapiens) (UniProt P51787)
Sequence (P51787 whole entry, looked up): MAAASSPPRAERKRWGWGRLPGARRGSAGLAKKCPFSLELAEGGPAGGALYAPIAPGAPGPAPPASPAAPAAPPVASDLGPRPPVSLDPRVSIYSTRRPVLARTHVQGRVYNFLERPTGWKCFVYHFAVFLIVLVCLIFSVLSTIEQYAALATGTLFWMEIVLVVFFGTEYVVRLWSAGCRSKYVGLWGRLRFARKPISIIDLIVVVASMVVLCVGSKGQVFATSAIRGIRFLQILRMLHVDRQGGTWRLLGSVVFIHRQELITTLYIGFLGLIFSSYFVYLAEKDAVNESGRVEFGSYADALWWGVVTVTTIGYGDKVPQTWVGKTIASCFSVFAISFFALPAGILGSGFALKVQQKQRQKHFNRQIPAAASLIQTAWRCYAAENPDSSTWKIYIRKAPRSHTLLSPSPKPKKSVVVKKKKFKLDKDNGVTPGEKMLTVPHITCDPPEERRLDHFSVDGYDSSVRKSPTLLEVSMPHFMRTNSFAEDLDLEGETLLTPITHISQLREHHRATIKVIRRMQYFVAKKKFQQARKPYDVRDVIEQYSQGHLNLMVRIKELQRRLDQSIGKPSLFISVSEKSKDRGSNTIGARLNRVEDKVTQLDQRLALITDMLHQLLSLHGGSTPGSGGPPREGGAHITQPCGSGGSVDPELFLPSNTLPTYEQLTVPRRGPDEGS
Test: inhibitors of human KCNQ1 channel, primary screen, cell-based, thallium flux, high-throughput (AID 2642);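 note: channel opened by potassium depolarization with thallium stimulus after 20 min compound exposure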
Settings: CHO-K1 KCNQ1, FluxOR thallium flux fluorescence, at 10 µM; stronger effect = higher value

B-score, inactive:
CCOc1ccc(CC(=O)NC2CCN(Cc3ccccc3)CC2)cc1
O=C(NCCCN1CCCCC1)C1CC(=O)N(CCc2ccccc2)C1 (centres undefined)
Cc1c(OC(C)C(=O)N[C@@H](Cc2ccccc2)C(=O)O)ccc2c3c(c(=O)oc12)CCCC3 (some centres undefined)
Cc1ccc(S(=O)(=O)N2CCN(CC(=O)N/N=C/c3ccc(Br)s3)CC2)cc1
CN(C)c1ccc(/C=N\S(=O)(=O)c2ccccc2)cc1
O=C(Nc1ccccc1)N1CCN(C(=O)Nc2ccccc2)CC1
Cc1ccc(OCCCCc2c(C)n[nH]c2C)cc1
COc1ccc(CCNCC(O)Cn2ccc3ccccc32)cc1OC (centres undefined)
Fc1cccc(Cl)c1CSc1ccc(-c2ccco2)nn1
Cc1nc(-c2ccc(F)cc2)c(CC(=O)Nc2cccc(S(=O)(=O)N3CCOCC3)c2)s1
Cc1cc(C(C)(C)C)oc1C(=O)N(CC(=O)NC1CCCC1)Cc1ccc(Cl)cc1
COc1cc(CN2CCNC(=O)C2CC(=O)NCCc2ncccc2C)cc(OC)c1 (centres undefined)
CN(c1ccc(OCC(=O)O)cc1)S(=O)(=O)c1ccc2ccccc2c1
COc1cccc(C(O)c2nc3ccccc3n2C)c1 (centres undefined)
O=C(Nc1cccnc1)c1cc2cc(Br)ccc2oc1=O
Cc1cc(C)c(NC(=S)N2CCCC2C(=O)O)c(C)c1 (centres undefined)
O=C(O)c1cnn2c(C(F)(F)F)cc(-c3ccccc3)nc12
Cc1ccc(S(=O)(=O)N2CCC3(CC2)OCCO3)c(C)c1
CC(NC(=O)c1cc(=O)[nH]c2ccccc12)c1ccc(F)cc1F (centres undefined)
O=C(Nc1nnc(COc2ccccc2)s1)Nc1ccccc1F
COc1ccccc1C(=O)NCCC(=O)NC(C)CCc1ccccc1 (centres undefined)
Cc1ccc(C(=O)c2c(NC(=O)c3ccncc3)sc3c2CCCC3)cc1
COc1ccc(CCNC(=O)c2ccccc2OCc2ccccc2)cc1
O=C(c1cc2sccc2n1Cc1ccc(F)cc1)N1CCc2ccccc21
Cc1cnc(C(=O)OCC(=O)NCCCc2ccccc2)cn1
O=c1c2c(nc3cc(-c4cccc(Cl)c4)[nH]n13)CCCC2
C=CCn1c(-c2sc(-c3ccccc3)nc2C)n[nH]c1=S
CCOC(=O)c1c(NC(=O)CSc2cn(CC)c3ccccc23)sc2c1CCC2
CCOC(=O)c1ccc2c(c1)nc(C)n2CC
Clc1ccc(CSc2nnc3c(n2)[nH]c2ccccc23)cc1
CC(/C=C/c1ccco1)=N/NC(=O)C1COc2ccccc2O1 (centres undefined)
O=C(O)c1ccccc1NC(=O)c1ccccc1-c1ccccc1C(=O)O
CC(=O)Nc1ccc(NC(=O)c2ccc3c(c2)C(=O)N(c2ccccc2C)C3=O)cc1
CCc1ccccc1NC(=O)/C(=C/c1ccccc1)c1ccccc1
CC(=O)Nc1ccc(S(=O)(=O)Nc2ccc(-c3ccc4nnc(C)n4n3)cc2)cc1
O=C(NCc1ccccc1Cl)C1CCN(S(=O)(=O)N2CCOCC2)CC1
CCN1CC=C2C(C#N)=C(N)C(C#N)(C#N)[C@H](c3ccoc3)[C@H]2C1
Cc1c(NS(=O)(=O)c2ccc(NC3CCCC3)c([N+](=O)[O-])c2)c(=O)n(-c2ccccc2)n1C
Cc1ccc(S(=O)(=O)N(C)C)cc1NC(=O)COC(=O)c1c(C)noc1C
CN(C)/C=C(/C(=O)c1ccc(Cl)cc1)S(=O)(=O)c1ccccc1
COc1ccc(-c2nc(N)ncc2-c2ccc(Cl)cc2)c(O)c1
CC(Nc1ccccc1)c1cccnc1 (centres undefined)
Cc1noc(C)c1CSCC(=O)N(CCC(C)C)c1c(N)n(Cc2ccccc2)c(=O)[nH]c1=O
COc1ccc(NC(=O)CSc2nncc(=O)n2N)cc1OC
CCCCN1C(=O)c2ccc(C(=O)Nc3ccc(S(=O)(=O)N(C)C)cc3)cc2C1=O
O=C(O)Cc1ccc(NC(=O)Nc2cccc3ccccc23)cc1
O=C(O)CN1CCN(C(c2ccccc2)c2ccccc2)CC1
COc1cccc(NC(=O)CN(C)C(C)C(=O)Nc2ccc(C#N)cc2)c1 (centres undefined)
CCCCOc1ccc(C(=O)NN2CCN(C)CC2)cc1
COc1cc(OC)c(S(=O)(=O)Nc2ccccc2C(=O)O)cc1S(=O)(=O)Nc1ccccc1C(=O)O
Cc1cc(=O)oc2c3c(cc(OCC(=O)NCCC(=O)N[C@@H](C)C(=O)O)c12)OC(C)(C)CC3
CCOC(=O)N1CCN(C(=O)c2ccc3c(c2)N(Cc2ccc(C)cc2)CCS3)CC1
Brc1ccccc1/C=N/Nc1nc2ccccc2o1
CCCc1nn2c(=O)cc(CSCC(=O)Nc3cccc(C)c3)nc2s1
COc1ccc(S(=O)(=O)N2CCOCC2)cc1NC(=O)COc1ccccc1
Cc1ccc(-n2ncc3c2CCCC3NC(=O)c2cnccn2)cc1C (centres undefined)
CCOc1cc2c(Cl)ncnc2c(OCC)c1OCC
OCC1(Cc2ccccc2C(F)(F)F)CCN(Cc2cccc3cnccc23)CC1
COCCN1C(=O)C(=O)/C(=C(/O)c2ccc(S(=O)(=O)N3CCOCC3)cc2)C1c1ccc(O)c(OC)c1 (centres undefined)
CC1CCN(CCC(=O)Nc2ccccc2)CC1
CC(C)[C@H](NC(=O)N1CCn2c1nc1ccccc12)C(=O)NCc1ccc2c(c1)OCO2
CCOC(=O)c1cnc(-n2nc(C)cc2C)nc1NNc1cc(C)nc(-c2ccccc2)n1
COc1ccc(N2CCN(C(=O)/C(C#N)=C/c3ccccc3)CC2)cc1
O=C(c1ccccc1)N1N=C(c2ccccc2O)CC1c1ccc(Br)cc1 (centres undefined)
CNC(=S)N1N=C(c2ccccc2)CC1c1ccc(Br)cc1 (centres undefined)
Cc1cccc(N2CCN(C(=O)c3cc4c(=O)[nH]c5ccccc5c4n3C)CC2)c1C
CC(c1nnc(SCC(=O)Nc2sccc2C#N)n1-c1ccc(Cl)cc1)N(C)C (centres undefined)
CCOC(=O)c1[nH]ncc1CN1CCCC(C(=O)c2ccc(OC)cc2C)C1 (centres undefined)
CCOC(=O)c1cccc(NC(=O)C2CCCN(S(=O)(=O)c3cnc[nH]3)C2)c1 (centres undefined)
COc1ccccc1NC(=O)c1ccc(N2CC3CC(C2)c2cccc(=O)n2C3)c(NC(=O)c2cccnc2)c1 (centres undefined)
COc1ccc(C2C=C(c3ccc(Br)cc3)Nc3nc(NS(C)(=O)=O)nn32)cc1 (centres undefined)
COc1ccc2[nH]c3c(=O)n(Cc4ccco4)cnc3c2c1
CCOC(=O)Cn1c(=O)n(Cc2ccc(OC)cc2)c(=O)c2cccnc21
Cc1nnc(SCC(=O)Nc2ncc3c(n2)CC(C)(C)CC3=O)s1
CCN1CCN(CCNC(=O)c2ccc3c(c2)NC(=O)/C(=C\c2ccc(OC)c(OC)c2)S3)CC1
CCOC(=O)c1cc(C)sc1NC(=O)C1CCC1
O=C(COC(=O)c1ccc(S(=O)(=O)N2CCc3ccccc3C2)cc1)NC(=O)NCc1ccco1
CC(=O)c1ccc(-c2ccc(Cn3c(C)nc4cc(N)c(C)nc43)cc2)cc1
CC(=O)Nc1cccc(NC(=O)c2ccc3c(c2)CCN3S(C)(=O)=O)c1
Cc1csc(NC(=O)C2=COCCO2)n1
CCC1Sc2ccc(S(=O)(=O)CCC(=O)NCc3cccs3)cc2NC1=O (centres undefined)
O=C(CN1C(=O)NC2(CCCC2)C1=O)OCCOc1ccc(F)cc1
Cc1ccccc1C(=O)NCC(c1ccco1)N1CCc2ccccc21 (centres undefined)
Cc1ccc(CNC(=O)CSc2nnc3c(n2)[nH]c2ccc(F)cc23)cc1
CC(=O)Nc1ccc(S(=O)(=O)N(C)c2ccc(OCC(=O)OCC(=O)N3CCCCC3)cc2)cc1

B-score, active:
CN(c1cccc(NC(=O)Nc2ccc(Cl)cc2)c1)S(C)(=O)=O 10
N#Cc1c(/N=C/N2CCCC2)oc(-c2ccccc2)c1-c1ccccc1 7
CC(C)c1ccccc1OCC(O)CN(CC(O)COc1cccc2ccccc12)C(C)C (centres undefined) 6
Cc1ccc2nc(C)c3c(c2c1)N(c1ccccc1)CC3 7
COc1ccccc1N1CCN(c2ncnc3sc(C)c(-c4ccccc4)c23)CC1 9
COc1ccc(-c2csc3ncnc(N4CCN(S(=O)(=O)c5cccc(F)c5)CC4)c23)cc1 6
CCc1nnc(NC(=O)CSc2nnc(Cc3ccccc3)n2-c2ccc(OC)cc2)s1 11
C=CCC1(CC=C)CCCN1C(=O)c1cc(COc2ccc(-n3cncn3)cc2)on1 11
COc1ccc(CC(=O)Nc2nc(-c3ccc(F)c(F)c3)cs2)cc1OC 9
O=C(NC(=S)Nc1ccccc1C(=O)O)c1ccc(-c2ccc(Br)cc2)o1 7
O=C(NC(Nc1nc2ccc([N+](=O)[O-])cc2s1)(C(F)(F)F)C(F)(F)F)c1ccccc1 8
O=C1c2cccc3c([N+](=O)[O-])ccc(c23)C(=O)N1CC1CCCO1 (centres undefined) 6
O=C(Nc1ccc2ccccc2c1)Nc1ccc2snnc2c1 8
CCCCCCCCCCOC(=O)Cn1c(COc2cccc(OC)c2)[n+](C)c2ccccc21 8
Cc1c(C(=O)OC(C)C)sc(NC(=O)c2cccnc2)c1C#N 9
Clc1cccc(-c2nc(NCC3CCCO3)c3ccccc3n2)c1 (centres undefined) 6
CCc1ccc(-c2cc(C(=O)NCc3ccco3)c3ccccc3n2)s1 6
COc1ccccc1C1CC(=O)n2c(nc(-c3ccccc3)c2-c2ccccc2)S1 (centres undefined) 7
Cc1ccccc1C(=O)OC1OC(=O)C(Cl)=C1Nc1ccccc1 (centres undefined) 11
